Screens from PubChem.
The list is not random: actives were taken first. Their share in the collection is about 3.6%.
mHTT-CaM PPI inh: mutant huntingtin-calmodulin interaction inhibitors – biochemical, AlphaScreen, primary screen; AlphaScreen His-mHTT/GST-CaM binding, luminescence; 190,000 compounds, 3.6% hits; P42858; AID 1671202, 2021; inhibition, % at 15 µM;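 also: 0% = both proteins with DMSO and 100% = one protein alone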
Pf apPOL inh: Pf-apPOL inhibitors, biochemical, fluorescence; Plasmodium falciparum apicoplast DNA polymerase (apPOL); Recombinant Pf-apPOL, molecular beacon fluorescence, 1.5 h; inhibition, % at 10 µM; 210,000 compounds, 0.25% hits
* hit, by the source's call; . = no result given. Rule as the data show it: active = inhibition above about 50%; inactive = the rest.

SMILES	mHTT-CaM PPI inh	Pf apPOL inh
COc1ccc(-n2c(=O)[nH]cc(C(=O)Nc3cccc(Cl)c3C)c2=O)cc1	-14	-3
Cc1nc2c(C(=O)NC3CCCC3)c[nH]n2c(=O)c1Cc1ccc(Cl)cc1	55*	9
CCOC(=O)Oc1ccc2c(=O)c(Oc3ccccc3Cl)coc2c1	28	-3
Cc1cccc(C(=O)N2CCc3c(c(C(=O)NCc4ccc(F)cc4)nn3C)C2)c1	73*	-10
CCSc1nnc(NC(=O)c2cn(CC3CCCO3)cc3c(=O)[nH]nc2-3)s1 (stereo not drawn)	-7	-3
O=c1oc2cc3occ(-c4ccc(Cl)cc4)c3cc2c2c1CCC2	-2	80*
COc1ccc(-c2cn(-c3ccccc3)c(=O)[nH]2)cc1	14	-5
Cc1ccc(N2C(=O)c3cccnc3C2CC(=O)N2CCC(C)CC2)cc1 (stereo not drawn)	-8	0
COc1cccc(C(=O)NCc2nn(C)c3ccccc23)c1	12	1
Cn1nc(COc2ccc(F)cc2)c2c1CCN(C(=O)Nc1ccc(F)c(Cl)c1)C2	55*	-2
Cc1ccc(S(=O)(=O)N2CCSC2c2cccc(Cl)c2)cc1[N+](=O)[O-] (stereo not drawn)	19	0
Fc1ccc(NCc2ccc3c(c2)OCO3)cc1F	-3	2
O=C(NCc1ccccn1)c1cc2n(n1)CCCN(Cc1cccc(F)c1)C2=O	-2	2
COC(=O)c1cccoc1=O	26	.
O=C(CC1CCCC1)N1CCC(O)(c2ccccc2)C(N2CCCC2)C1 (stereo not drawn)	77*	1
O=C1N=C(N2CCOCC2)S/C1=C\c1ccccc1	4	2
Cc1ccccc1CNS(=O)(=O)c1ccc(C)c([N+](=O)[O-])c1	-1	10
CCOc1cc2c(c([N+](=O)[O-])c1)NC(c1ccccc1)C1CC=CC21 (stereo not drawn)	57*	-2
O=[N+]([O-])c1ccc2[nH]c3c(c2c1)CCCC3NC1CCN(CCc2ccccc2)CC1 (stereo not drawn)	100*	-1
Cc1ccc(S(=O)(=O)CCN2CCN(c3ccc(C(F)(F)F)cc3[N+](=O)[O-])CC2)cc1	.	-9
COc1cc(C2Nc3c(Cl)cccc3C3C=CCC32)cc(OC)c1OC (stereo not drawn)	70*	-4
C=C(C)COc1ccc2c(=O)c(-c3ccc(OC)cc3)c(C(F)(F)F)oc2c1	-44	-2
CCC1Sc2ccccc2N(CC(=O)NCCN2CCN(c3ccccc3F)CC2)C1=O (stereo not drawn)	10	-8
CSc1nc(NC=C(C#N)C(=O)c2cccs2)n2nc(C)cc2n1	.	-13
CCC(CO)N=Cc1c(O)n(-c2c(Cl)cccc2Cl)c2ccccc12 (stereo not drawn)	83*	-1
SMILES	mHTT-CaM PPI inh	Pf apPOL inh
Cc1nn(-c2ccccc2)c2sc(C(=O)NC(C)C)cc12	1	0
C=CCn1c(SC(C)C)nc2sc3c(c2c1=O)CC(C)(CC)OC3 (stereo not drawn)	-32	9
CCc1cc(C2CCCN2Cc2ccc(OCC(N)=O)c(OC)c2)on1 (stereo not drawn)	-1	1
COCCN=C1Nc2ccccc2NC12CCCN(C(=O)Nc1ccc(C)cc1C)C2 (stereo not drawn)	100*	-9
O=C(Nc1ccc(F)c(F)c1)C(NS(=O)(=O)c1cccs1)c1ccccc1 (stereo not drawn)	-2	-1
COCc1nc(NCC(C)C)c2c(C)nn(-c3ccc(C)cc3)c2n1	-8	4
NC(=S)NN=Cc1ccccc1	.	-10
CC(C)C(=O)N1CCc2c(c(C(=O)NCc3ccc(Cl)cc3)nn2C)C1	71*	-6
O=C(Nc1ccc(Br)cn1)c1ccc(Cl)cc1	-4	10
O=CNC1CCCc2c1[nH]c1ccc(Br)cc21 (stereo not drawn)	30	-4
Nc1nc(SCC(=O)Nc2ccc([N+](=O)[O-])cc2Cl)n[nH]1	7	-12
COc1ccc(NC(=O)C2CC(=O)N(c3ccc(C)c(Cl)c3)C2)cc1 (stereo not drawn)	1	1
N=C1S/C(=C\c2ccc(-c3ccc(F)cc3F)o2)C(=O)N1c1nccs1	5	0
CCC(C)c1cc([N+](=O)[O-])cc([N+](=O)[O-])c1OC(=O)OC(C)C (stereo not drawn)	51*	-10
CC(=O)N(C)c1ccc(OCC(O)Cn2c3ccccc3c3ccccc32)cc1 (stereo not drawn)	73*	-10
O=C(NCc1ccccc1)C1CC(=O)N(c2ccc3c(c2)CCN3C(=O)C2CCC2)C1 (stereo not drawn)	5	1
CCC(=O)N1CCc2c(c(COCc3ccc(Cl)cc3)nn2C)C1	52*	-14
CC(C)n1c(CC2CCN(C(=O)c3cc(-c4ccccc4)n[nH]3)C2)nc2cccnc21 (stereo not drawn)	59*	5
CCOc1ccc(Nc2nc(-c3c(C)nc4cc(C)ccn34)cs2)cc1	67*	-26
N#CC1=CN(c2ccc3c(c2)CCC3)c2cc(Cl)ccc2S1(=O)=O	2	-2
Cc1ccc(S(=O)(=O)N2CCN(c3ccccc3[N+](=O)[O-])CC2)cc1	5	2
Cc1sc2cc(C(=O)N3CCOCC3)[nH]c2c1CN1CCCC1	24	-3
CCN1CCN(Cc2c(O)cc(C)c3c2OC(=Cc2ccco2)C3=O)CC1	16	0
CCC(=O)N1CCc2cn(CC)c3cccc(c23)C1	28	-3
Cn1nc(COCc2ccccc2)c2c1CCN(S(=O)(=O)c1ccccc1)C2	27	0
SMILES	mHTT-CaM PPI inh	Pf apPOL inh
Fc1ccc(-c2noc(-c3ncn4c3COC(c3ccccc3Cl)C4)n2)cc1 (stereo not drawn)	19	-4
CC(=O)c1c(C(C)=O)c(C)n(-c2ccc(N)cc2)c1C	20	-3
Cc1nnc(N2C(=O)C(O)=C(C(=O)c3ccco3)C2c2ccc(Br)cc2)s1 (stereo not drawn)	22	-7
O=C(CSc1nccn1-c1ccccc1)Nc1cc(C(F)(F)F)ccc1Cl	13	-8
COc1cc(OC)c(NC(=O)C2CCN(c3cc(=O)n(C)c(=O)n3C)CC2)cc1Cl	59*	-2
CC(=O)N1CCc2[nH]c3ccc(C(=O)NCCc4nc5ccccc5n4C)cc3c2C1	14	-2
COc1ccccc1CNc1nccc(-n2nc(C)cc2C)n1	-8	-5
CC1CN=C2C=C(N3CCN(C(=O)Cc4c(F)cccc4Cl)CC3)N=CN21 (stereo not drawn)	-1	-1
N#Cc1cccc(Cn2cc(S(=O)(=O)N3CCCC3)ccc2=O)c1	-2	1
CCc1cccc(NC(=O)C2CCN(c3cc(=O)n(C)c(=O)n3C)CC2)c1	66*	-2
O=C1C(=O)N(Cc2ccc(Cl)c(Cl)c2)c2ccccc21	93*	-3
CC1C(=O)N(c2cccc(C(F)(F)F)c2)CCN1C(=O)c1cccs1 (stereo not drawn)	-5	-2
Cc1ccc(NC(=O)C(=O)NCc2ccncc2)c([N+](=O)[O-])c1	-3	-1
CC(C)Oc1cccc(C(=O)N2CCCC2)c1	-2	-4
CCn1c(=O)c(C(=O)Nc2cccc(SC)c2)c(O)c2sccc21	15	-6
